# Assay outcomes (PubChem BioAssay)
# HPGD inh: qHTS Assay for Inhibitors of HPGD (15-Hydroxyprostaglandin Dehydrogenase); 15-hydroxyprostaglandin dehydrogenase [NAD(+)] (Homo sapiens), P15428; purified HPGD, NADH fluorescence kinetic, PGE2 substrate; Potency, µM, without a hit: at the highest dose activity change, negative = inhibition, usual class: inhibitors; 150,000 compounds, 4.3% hits; AID 894, 2007; also: potency is read from the fitted curve at half-maximal effect
# Target sequence (P15428 whole entry, looked up): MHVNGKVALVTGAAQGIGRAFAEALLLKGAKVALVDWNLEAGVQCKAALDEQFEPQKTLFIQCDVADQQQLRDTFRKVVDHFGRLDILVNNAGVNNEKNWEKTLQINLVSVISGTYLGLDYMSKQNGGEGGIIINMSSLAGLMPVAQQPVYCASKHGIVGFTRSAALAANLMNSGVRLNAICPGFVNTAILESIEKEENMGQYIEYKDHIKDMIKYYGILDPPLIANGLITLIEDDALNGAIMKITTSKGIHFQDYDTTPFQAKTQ
#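 20 nM HPGD preincubated 15 min at room temperature with compound in 50 mM Tris-HCl pH 8, 0.01% Tween 20. Started with 1 mM NAD+ and 30 uM prostaglandin E2; NADH fluorescence (360/450 nm) read 5 times over 30-s intervals, last minus first.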
# PNC inhibitor: High Content Assay for Compounds that inhibit the Assembly of the Perinucleolar Compartment; activity change (PNC), negative = inhibition, % at 10 µM; PC3M PTB-GFP, PNC prevalence imaging, 16 h; hits give low values; 140,000 compounds, 3.1% hits;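 active = readout at or below -70, meaning at least 70% loss of cells showing the perinucleolar compartment, a nuclear body marking cancer cells; inconclusive = readout between -30 and a set limit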;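 also: plate controls were DMSO wells for no effect and camptothecin positive control wells for full effect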
#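 PC3M cells stably expressing PTB-GFP, 750–1000 cells/well, treated 16 h at 37 °C with compound (23 nl of library stock), in duplicate. After paraformaldehyde fixation and Hoechst stain, imaged at 20x; PNC prevalence scored by image analysis.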
# ALDH1A1 inh: qHTS Assay for Inhibitors of Aldehyde Dehydrogenase 1 (ALDH1A1); Potency, µM (series often up to 75.3 µM), for the others: at the top dose activity, negative = inhibition, actives largely listed as inhibitors; 220,000 compounds, 7.3% hits; Aldehyde dehydrogenase 1A1 (Homo sapiens), P00352; Purified ALDH1A1, NADH fluorescence, propionaldehyde substrate;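 also: potency is read from the fitted curve at half-maximal effect; plate controls were no enzyme wells and a reference inhibitor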
# Target sequence (P00352 whole entry, looked up): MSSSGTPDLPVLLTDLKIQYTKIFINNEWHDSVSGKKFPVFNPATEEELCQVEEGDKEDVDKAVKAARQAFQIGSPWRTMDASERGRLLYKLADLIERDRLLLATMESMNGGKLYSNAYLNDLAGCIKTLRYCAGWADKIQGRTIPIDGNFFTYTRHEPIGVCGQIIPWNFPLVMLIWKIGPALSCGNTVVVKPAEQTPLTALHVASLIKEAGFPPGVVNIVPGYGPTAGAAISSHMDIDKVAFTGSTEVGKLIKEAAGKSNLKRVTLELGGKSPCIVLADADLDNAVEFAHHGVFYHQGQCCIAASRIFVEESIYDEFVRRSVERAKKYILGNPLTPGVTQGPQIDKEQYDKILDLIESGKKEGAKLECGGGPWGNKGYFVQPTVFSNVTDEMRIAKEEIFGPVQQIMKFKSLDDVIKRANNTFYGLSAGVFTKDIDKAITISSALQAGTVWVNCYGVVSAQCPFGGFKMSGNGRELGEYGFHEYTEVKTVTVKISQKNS
# 12-hLO inh: qHTS Assay for Inhibitors of 12-hLO (12-human lipoxygenase). AID 1452, 2008. purified 12-hLO, xylenol orange hydroperoxide absorbance. 150,000 compounds, 0.12% hits. Potency, µM (series often up to 57.1 µM), for inactives: at the highest dose activity change, negative = inhibition, actives largely listed as inhibitors. Polyunsaturated fatty acid lipoxygenase ALOX12 (Homo sapiens), P18054; active = well fitted inhibition curve with a large enough effect; inconclusive = small, poorly fitted or top-dose-only effect; also: potency is read from the fitted curve at half-maximal effect; nearly all actives have a fitted effect of over 55% in size
#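 Purified human 12hLO (150 nM), preincubated 15 min with compound, then 40 uM arachidonic acid for 30 min, room temperature, Hepes pH 7.0 with 0.01% Triton X-100. Hydroperoxide detected by ferrous iron/xylenol orange; 573/405 nm absorbance ratio gives reaction progress.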
# Lamin A splicing: qHTS Assay for Modulators of Lamin A Splicing. HeLa LMNA splicing GFP/RFP minigene ratio, 48 h. Potency, µM (doses to about 46.1 µM), inactives show at the top dose ratio change, negative = inhibition, hits mostly inhibitors. 200,000 compounds, 0.01% hits. AID 1487, 2009; active = well fitted inhibition curve with a large enough effect in the signal ratio, with a control signal flat, not every such curve was filed as active; inconclusive = small, poorly fitted or top-dose-only effect, or effect the other way, or a change in a side signal; the % refers to the signal ratio; also: potency is read from the fitted curve at half-maximal effect
#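 Read-out is the ratio of GFP to DsRed2 object intensity, acquired by 488 nm laser-scanning cytometry on HeLa lamin A-EGFP minigene reporter cells. Compound incubation 48 hrs at 37 °C in Opti-MEM with 2% FBS; DMSO 0.5% final.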
# An asterisk follows results filed as active; ? = inconclusive; . = no result shown; [ ] = another dose, or the depositor's remark. A selection: hits, their analogues and other compounds. The true share with any hit is near 10%. Unless noted, calls follow the shape of the dose curve; as a rule, active = well fitted inhibition curve with a large enough effect (not every such curve was filed as active); inconclusive = small, poorly fitted or top-dose-only effect, or another doubt; inactive = no such curve, though single readings can be large or run the other way. Unless noted, % is scaled to controls: 0 for no effect and ±100 for the full control effect.
SMILES,HPGD inh,PNC inhibitor,ALDH1A1 inh,12-hLO inh,Lamin A splicing
O=C1NC(c2ccccc2)(C(F)(F)F)C(=O)N1Cc1cccnc1 (configuration not stated),-19%,-85*,-14%,0%,6%
COc1ccc(CCN2C(=O)CC(NC34CC5CC(CC(C5)C3)C4)C2=O)cc1OC (configuration not stated),.,.,10µM*,.,3%[46 µM]
Cc1ccccc1C(=O)NC(=S)NCC(=O)c1ccccc1,?,-27,-7%,-6%,-2%
Cc1sc2nc(SCC(N)=O)n(-c3ccccc3)c(=O)c2c1C,.,.,18µM*,.,18%[46 µM]
CCc1oc2ccccc2c1C(=O)CCN1CCCCC1,28µM*,7,0.11µM*,-14%,-19%
Cc1ncoc1C(=O)Nc1nccs1,.,10,-7%,10%,3%
O=S(=O)(O)c1cc(N=[N+]([O-])c2cc(S(=O)(=O)O)c3ccccc3c2)cc2ccccc12,-19%,.,?,-4%[11.4 µM],.
Cc1ccc(NC2=CC(=O)C(=O)c3ccccc32)cc1,20µM*,11,?,-13%,?
O=C(c1cccs1)N1CCCc2cc(NS(=O)(=O)c3ccc(Cl)cc3)ccc21,.,.,.,.,-7%[46 µM]
O=C(N/N=C/c1ccc(O)cc1O)c1cc(-c2ccccc2)n[nH]1,-24%,.,?,-5%,.
COc1ccc(N/C(C)=C2/C(=O)C(=O)N(CCO)C2c2ccc([N+](=O)[O-])cc2)cc1 (configuration not stated),-6%,?,11µM*,5%,4%
Cc1ccc(NC(=O)CC2S/C(=N/N=C/c3ccco3)NC2=O)cc1Cl (configuration not stated),.,.,-1%,.,4%[46 µM]
Cc1ccc(C(=O)Nc2ccc3c4c(cccc24)CC3)cc1[N+](=O)[O-],?,-81*,8%,3%,-7%
CC(C)(C)OC(=O)NCCc1nnc(SCC(=O)c2ccc(Cl)cc2)o1,-15%,?,13µM*,-24%,-16%
O=CN1CCc2scc[n+]2-c2ccccc21,-11%,-14,14µM*,-5%,-1%
[O-][n+]1c(CN2CCCCC2)nc2cccc3c2c1-c1ccccc1-3,?,.,1µM*,-9%[11.4 µM],.
Cc1cc(/C=N/n2cnnc2)c(O)c([N+](=O)[O-])c1,-22%,-118*,-6%,-1%,?
O=[N+]([O-])c1ccc(N2CCCCCC2)c(S(=O)(=O)N2CCCCC2)c1,-13%,22,25µM*,-11%,16%
C=CCn1c(SCc2csc(C)n2)nc2sc3c(c2c1=O)CCCCC3,-6%,-20,22µM*,-2%,?
CCCCC1=CC2=C(c3ccco3)C(=O)C(C)(OC(=O)c3cccs3)C(=O)C2=CO1 (configuration not stated),-21%,.,-4%,-15%,.
NS(=O)(=O)c1ccc(NC(=O)COC(=O)COc2cccc(C(F)(F)F)c2)cc1,.,.,4%,.,.
Cn1c(CSc2nc3ccc(Br)cc3[nH]2)nc2ccccc21,-7%,55,4%,-9%,-6%
COc1ccc(OC)c(-c2cc(C(=O)NCc3cccs3)no2)c1,?,3,?,-5%,-6%
CC(CNC(=O)c1ccc2nc(CCc3ccccc3)oc2c1)c1ccccc1 (configuration not stated),.,.,.,.,-7%[46 µM]
O=c1c2nnn(Cc3ccc(Cl)cc3)c2ncn1Cc1ccc(F)cc1,28µM*,-28,-2%,-13%,-9%
SMILES,HPGD inh,PNC inhibitor,ALDH1A1 inh,12-hLO inh,Lamin A splicing
O=C(CN1CCN(c2ccc(F)cc2)CC1)c1cccs1,.,.,7.1µM*,.,.
O=C(CCc1ccc(O)cc1)c1c(O)cc(O)cc1O,35µM*,.,-13%,-9%,?
O=C(NCCC1=CCCCC1)c1ccc(Br)o1,-17%,?,3.5µM*,-7%,-1%
CSc1ccc(S(=O)(=O)NCCOc2ccccc2C)cc1,-20%,23,13µM*,-2%,?
NC(=O)c1c(NC(=O)Cc2cccs2)sc2c1CCC2,-14%,?,?,-3%,?
CC(=O)c1c(C)nc2cc(Cl)ccc2c1N,-2%,-95*,2%,1%,-3%
CC(=O)Oc1cc(-c2coc3cc(OC(C)=O)c(OC(C)=O)c(OC(C)=O)c3c2=O)cc(OC(C)=O)c1OC(C)=O,7.9µM*,.,?,3%,.
Nc1nc(N)c(N=Nc2ccc(C(=O)O)c(O)c2)c(N)n1,?,.,-7%[13.5 µM],-4%[11.4 µM],.
CCN(CC(=O)Nc1ccc2c(c1)OCO2)Cc1nc2ccccc2c(=O)[nH]1,-6%,23,?,-3%,13%
CCCCCOc1ccc(Br)cc1/C(C)=N/NC1=NCCN1,-2%,-88*,9%,-7%,?
O=C1C=C(N2CCCCC2)C2(CCCCC2)O1,.,.,10µM*,.,.
CCn1c(=O)c2cc(C(=O)N(C)c3ccc(OC)cc3OC)sc2c2ccccc21,.,.,-4%,.,.
CCc1ccc(C(=O)CN2CCSC2=N)cc1,-1%,-10,-7%,-5%,?
O=c1[nH]n(CC2COC3(CCCCC3)O2)c(=O)c2ccccc12 (configuration not stated),-18%,10,13µM*,-8%,?
O=C(CSc1nnc(CCc2ccccc2)n1-c1ccc(Cl)cc1)NCc1ccccc1,-5%,-17,?,-3%,3%
COc1ccc(C(=O)n2nc(C)cc2C)cc1OC,-9%,-26,3%,0%,-5%
Cc1cccc(OCC(=O)Nc2ccccc2C(F)(F)F)c1,18µM*,13,-4%,2%,5%
CN(C)Cc1ccccc1-c1nccc(NC2CC2)n1,-1%,.,9%,2%,9%
O=C(Cn1cnc2c(oc3ccccc32)c1=O)N1CCCc2ccccc21,-7%,?,20µM*,0%,?
Cc1cc(F)ccc1S(=O)(=O)N(C(=O)c1ccncc1)c1ccc(OC(=O)c2ccncc2)cc1,.,.,6%,.,-6%[46 µM]
CCOC(=O)c1oc2cccc(O)c2c1C,-13%,33,-3%,-3%,5%
CC1(C)CC(C)(O)N(Cc2ccccc2)C(=S)N1 (configuration not stated),-1%,-29,6%,-8%,-4%
O=C(CCCOc1ccc(Cl)cc1)NCC1CCCO1 (configuration not stated),14µM*,-25,?,3%,6%
COc1ccc(NC(=O)c2cc(-c3ccccc3)oc2C)cc1,22µM*,?,?,-3%,5%
COc1ccc(S(=O)(=O)NCC2CCCN(C(=O)c3cccnc3)C2)cc1 (configuration not stated),.,.,?,.,-2%[46 µM]
